Assay results taken from PubChem BioAssay (NCATS).
Inconclusive results are not listed. Calls of active or inactive are those of the source. Unless noted, calls come from the whole dose curve; as a rule, active = well fitted curve in the direction sought with a large enough effect; inconclusive = small, poorly fitted or top-dose-only effect, or another doubt; inactive = no such curve, though single readings can be large; an effect the other way counts as inactive or inconclusive.

What was measured:
[1] = molecular target: Tumor susceptibility gene 101 protein (Homo sapiens) (UniProt Q99816); assay: qHTS Validation Assay for Iinhibitors of HIV-1 Budding by Blocking the Interaction of PTAP/TSG101 (AID 485342; calls by dose curve)
Tumor susceptibility gene 101 protein (Homo sapiens), sequence (Q99816 whole entry, looked up, the tested form may be a part): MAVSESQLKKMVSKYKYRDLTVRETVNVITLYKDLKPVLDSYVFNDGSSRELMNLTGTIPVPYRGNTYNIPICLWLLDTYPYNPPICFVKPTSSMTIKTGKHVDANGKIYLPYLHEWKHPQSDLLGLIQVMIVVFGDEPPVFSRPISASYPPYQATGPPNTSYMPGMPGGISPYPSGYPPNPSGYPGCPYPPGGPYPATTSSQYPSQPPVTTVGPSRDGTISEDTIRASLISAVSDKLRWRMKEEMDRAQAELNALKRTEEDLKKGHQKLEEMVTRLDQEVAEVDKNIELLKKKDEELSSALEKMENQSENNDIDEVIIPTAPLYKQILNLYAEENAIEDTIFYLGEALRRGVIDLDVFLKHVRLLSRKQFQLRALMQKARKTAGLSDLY
How it was run: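 Fluorescence anisotropy measured PTAP-Tsg101 interaction. Final concentrations were 10 uM protein domain and 50 nM labeled peptide, equilibrated 20 min at room temperature.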

[2] = qHTS Validation Assay to Find Inhibitors of Chronic Active B-Cell Receptor Signaling (AID 485345; active = well fitted curve in the direction sought with a large enough effect in the main read-out, with a control signal flat, not every such curve was filed as active)
How it was run: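 Read-out: ratio of filter-corrected green (IkappaBalpha fusion) to red (native) luciferase signal in doxycycline-induced TMD8 cells after 4 h at 37C. Titration spanned 46 uM–3 nM; Data were normalised to basal cells and 10 uM MG-132 wells.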

[3] = molecular target: Beta-2 adrenergic receptor (Homo sapiens) (UniProt P07550); assay: qHTS validation assay of beta-arrestin-biased ligands of beta2-adrenergic receptor (AID 485366)
Beta-2 adrenergic receptor (Homo sapiens), sequence (P07550 whole entry, looked up): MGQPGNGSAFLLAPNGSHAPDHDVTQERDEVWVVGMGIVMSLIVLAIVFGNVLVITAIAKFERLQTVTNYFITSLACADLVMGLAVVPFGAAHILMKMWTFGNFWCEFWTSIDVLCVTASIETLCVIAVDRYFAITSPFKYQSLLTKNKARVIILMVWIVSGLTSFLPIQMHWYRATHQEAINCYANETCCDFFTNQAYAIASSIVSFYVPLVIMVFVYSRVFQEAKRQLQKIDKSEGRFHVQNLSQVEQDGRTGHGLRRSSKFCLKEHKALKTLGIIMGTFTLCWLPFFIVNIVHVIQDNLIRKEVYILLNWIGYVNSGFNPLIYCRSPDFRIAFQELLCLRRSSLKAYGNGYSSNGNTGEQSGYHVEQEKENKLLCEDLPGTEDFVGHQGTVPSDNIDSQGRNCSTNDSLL
How it was run: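 qHTS, Tango cells, 1500 cells/well, DMEM + 1% FBS. Cpd 18 hr at 37 degrees C. Luciferin/ATP/CoA detection mix, 15 min RT, luminescence read. %Activity from corrected signal; CRC fit, curve class.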

[4] = Quantitative high throughput screen for delayed death inhibitors of the malarial parasite plastid, 96 hour incubation (AID 488745); note: nearly all actives have a fitted effect of over 70% in size; note: potency is the fitted concentration of half-maximal effect
How it was run: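 Decreased firefly luciferase luminescence indicates inhibited growth of reporter-integrated P. falciparum after two generations (96 h, 37 C, 5% CO2). Infected erythrocytes at 0.1% parasitemia, 2% hematocrit, in Albumax-supplemented RPMI 1640.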

[5] = Quantitative high throughput screen for delayed death inhibitors of the malarial parasite plastid, 48 hour incubation (AID 488752); note: nearly all actives have a fitted effect of over 65% in size
How it was run: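 One-generation (48 h) growth assay: a decrease in luciferase signal from an integrated reporter in P. falciparum-infected red cells (0.1% parasitemia, 2% hematocrit) after compound exposure at 37 C indicates parasite inhibition.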

[6] = molecular target: Thioredoxin reductase 1, cytoplasmic (Rattus norvegicus) (UniProt O89049); assay: qHTS Assay for Substrates of Mammalian Selenoprotein Thioredoxin Reductase 1 (TrxR1) (AID 488772);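 note: a drop in NADPH fluorescence below the no-compound background marks a TrxR1 substrate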
Thioredoxin reductase 1, cytoplasmic (Rattus norvegicus), sequence (O89049 whole entry, looked up): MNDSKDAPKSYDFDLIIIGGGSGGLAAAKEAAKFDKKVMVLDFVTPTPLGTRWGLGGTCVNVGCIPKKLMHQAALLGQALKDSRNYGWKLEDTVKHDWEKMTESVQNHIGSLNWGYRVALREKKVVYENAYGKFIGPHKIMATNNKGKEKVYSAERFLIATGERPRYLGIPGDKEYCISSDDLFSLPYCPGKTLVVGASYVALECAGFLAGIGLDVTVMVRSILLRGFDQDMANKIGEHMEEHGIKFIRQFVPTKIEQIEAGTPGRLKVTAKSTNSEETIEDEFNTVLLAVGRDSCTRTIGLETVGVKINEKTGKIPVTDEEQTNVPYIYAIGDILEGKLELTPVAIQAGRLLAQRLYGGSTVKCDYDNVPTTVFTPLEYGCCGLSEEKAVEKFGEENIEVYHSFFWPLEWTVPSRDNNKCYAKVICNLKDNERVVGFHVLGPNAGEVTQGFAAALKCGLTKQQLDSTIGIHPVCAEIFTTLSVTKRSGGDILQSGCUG
How it was run: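 In this dual-purpose format, potential substrates are identified from the first fluorescence read after selenite addition, not from the 8-minute delta. Rat enzyme is preincubated with NADPH and then with compound at ~22 deg C.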

[7] = molecular target: M-phase phosphoprotein 8 (Homo sapiens) (UniProt Q99549); assay: qHTS Validation Assay for Inhibitors for MPP8 Chromodomain Interactions with Methylated Histone Tails (AID 488949); note: nearly all actives have a fitted effect of over 55% in size; note: potency is the fitted concentration of half-maximal effect
M-phase phosphoprotein 8 (Homo sapiens), sequence (Q99549 whole entry, looked up): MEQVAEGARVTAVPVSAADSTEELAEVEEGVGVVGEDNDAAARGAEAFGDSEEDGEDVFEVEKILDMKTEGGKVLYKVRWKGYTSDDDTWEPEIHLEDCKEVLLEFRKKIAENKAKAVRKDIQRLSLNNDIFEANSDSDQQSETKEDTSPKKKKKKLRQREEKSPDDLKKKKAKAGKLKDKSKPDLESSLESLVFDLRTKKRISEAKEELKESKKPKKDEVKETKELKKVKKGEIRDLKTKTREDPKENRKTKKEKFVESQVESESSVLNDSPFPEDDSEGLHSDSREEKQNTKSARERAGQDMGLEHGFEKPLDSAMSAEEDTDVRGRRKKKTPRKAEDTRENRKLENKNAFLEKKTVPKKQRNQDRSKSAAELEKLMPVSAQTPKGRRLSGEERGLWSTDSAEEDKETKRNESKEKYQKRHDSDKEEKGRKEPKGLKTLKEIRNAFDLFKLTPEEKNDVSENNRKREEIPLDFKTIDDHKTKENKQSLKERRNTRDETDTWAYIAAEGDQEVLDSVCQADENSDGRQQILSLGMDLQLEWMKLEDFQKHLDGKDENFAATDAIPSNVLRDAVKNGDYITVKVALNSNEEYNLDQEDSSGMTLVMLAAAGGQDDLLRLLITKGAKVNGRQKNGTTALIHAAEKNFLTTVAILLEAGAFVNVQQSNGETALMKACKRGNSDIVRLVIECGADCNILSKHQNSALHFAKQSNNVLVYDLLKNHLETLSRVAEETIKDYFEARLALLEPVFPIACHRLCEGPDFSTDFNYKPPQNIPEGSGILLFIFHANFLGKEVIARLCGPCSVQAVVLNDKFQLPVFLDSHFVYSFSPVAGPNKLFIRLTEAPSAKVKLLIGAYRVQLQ
How it was run: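 Disruption of the preformed MPP8–trimethyl-H3K9 peptide complex (both 50 nM, 30 min, RT) is measured after 30 min compound exposure, using AlphaScreen proximity beads; aurintricarboxylic acid titration serves as plate control.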

[8] = molecular target: ATP-dependent 6-phosphofructokinase (Trypanosoma brucei brucei) (UniProt O15648); assay: qHTS Validation Assay to Find Inhibitors of T. brucei phosphofructokinase (AID 485368); conditions: T. brucei PFK enzyme assay, qHTS 7-point titration; at 57.5 µM (top of the series)
ATP-dependent 6-phosphofructokinase (Trypanosoma brucei brucei), sequence (O15648 whole entry, looked up): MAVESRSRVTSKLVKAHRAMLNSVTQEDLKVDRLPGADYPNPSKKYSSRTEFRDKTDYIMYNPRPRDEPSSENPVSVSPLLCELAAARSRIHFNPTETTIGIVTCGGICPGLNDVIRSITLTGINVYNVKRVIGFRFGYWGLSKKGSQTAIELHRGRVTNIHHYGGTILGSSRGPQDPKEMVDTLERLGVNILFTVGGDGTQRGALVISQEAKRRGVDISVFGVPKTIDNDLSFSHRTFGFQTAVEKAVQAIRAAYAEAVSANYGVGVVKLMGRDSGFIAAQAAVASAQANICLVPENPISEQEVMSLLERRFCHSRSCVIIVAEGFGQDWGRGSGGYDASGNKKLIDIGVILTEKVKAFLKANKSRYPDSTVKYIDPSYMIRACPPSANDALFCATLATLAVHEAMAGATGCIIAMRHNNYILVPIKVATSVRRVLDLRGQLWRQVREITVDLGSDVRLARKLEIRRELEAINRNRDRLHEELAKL
How it was run: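 Luminescent ADP detection measures PFK turnover of fructose-6-phosphate (0.5 mM) with ATP (0.1 mM) at pH 8.0. Reaction runs 45 min at room temperature with 1.25 nM enzyme; inhibitors tested as titrations up to 57 uM.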

[9] = molecular target: Thioredoxin reductase 1, cytoplasmic (Rattus norvegicus) (UniProt O89049); assay: qHTS Assay for Inhibitors of Mammalian Selenoprotein Thioredoxin Reductase 1 (TrxR1) (AID 488773); conditions: Potency: inhibition; note: nearly all actives have a fitted effect of over 40% in size; note: potency is the fitted concentration of half-maximal effect
How it was run: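 Inhibition is scored from the loss of NADPH fluorescence between first and last reads of an 8-min kinetic run. Selenite (400 uM) was the substrate, added after 15 min compound preincubation at room temperature.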

[10] = molecular target: Flap endonuclease 1 (Homo sapiens) (UniProt P39748); assay: qHTS Validation Assay for the Inhibitors of Human Flap endonuclease 1 (FEN1) (AID 488816); note: potency is the fitted concentration of half-maximal effect
Flap endonuclease 1 (Homo sapiens), sequence (P39748 whole entry, looked up): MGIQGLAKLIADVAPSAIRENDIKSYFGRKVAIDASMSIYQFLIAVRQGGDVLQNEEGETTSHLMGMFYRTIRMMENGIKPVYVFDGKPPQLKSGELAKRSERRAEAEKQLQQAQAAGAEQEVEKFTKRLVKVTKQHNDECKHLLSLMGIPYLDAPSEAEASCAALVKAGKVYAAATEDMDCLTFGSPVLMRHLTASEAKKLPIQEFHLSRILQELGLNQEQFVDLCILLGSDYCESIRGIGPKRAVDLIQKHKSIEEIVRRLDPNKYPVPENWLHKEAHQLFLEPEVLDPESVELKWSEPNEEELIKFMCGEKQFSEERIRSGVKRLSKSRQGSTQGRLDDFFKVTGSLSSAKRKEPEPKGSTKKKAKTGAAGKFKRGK
How it was run: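 qHTS format: compounds and 10 nM FEN1 incubated 15 min at room temperature before adding 50 nM substrate. Cleavage followed by reads at 0 and 15 min; normalized data fitted to a four-parameter Hill curve.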

Measured: Potency

NC1CCc2cc(O)c(O)cc2C1 (stereo not drawn)
active: [7] 79.4 µM
not listed: [8] | [9] | [10]
inactive: all other assays above

C[C@]12CCC3C(CC[C@H]4C[C@H](O)CC[C@]34C)C1CC[C@@H]2C(=O)CO (stereo partly drawn)
not listed: [2] | [4] | [5]
inactive: all other assays above

Cc1nccc2c1[nH]c1ccccc12
not listed: [2] | [8] | [10]
inactive: all other assays above

C#CCOC(=O)C1=CCCN(C)C1
not listed: [8]
inactive: all other assays above

CCn1cc(C(=O)O)c(=O)c2cc3c(cc21)OCO3
inactive: [6]

CCCN(CCC)C1CCc2ccc(O)cc2C1 (stereo not drawn)
not listed: [5] | [6] | [8]
inactive: all other assays above

CNCCc1ccc(O)c(O)c1
active: [9] 13.4 µM | [10] 2.99 µM
not listed: [8]
inactive: all other assays above

c1ccc(CCCN2CCN(CCOC(c3ccccc3)c3ccccc3)CC2)cc1
active: [4] 2.08 µM | [7] 39.8 µM
not listed: [5] | [8]
inactive: all other assays above

C[C@]12N[C@H](Cc3ccccc31)c1ccccc12
not listed: [8]
inactive: all other assays above

CC(C)Oc1cccnc1N(C)C1CCN(Cc2ccccc2)CC1
not listed: [8]
inactive: all other assays above
